# Reference: article PMC7862700, “An all-to-all approach to the identification of sequence-specific readers for epigenetic DNA modifications on cytosine”
# Key:
# Assay in all cases: DAPPL (digital affinity profiling via proximity ligation, sequencing); 10 mM Tris-HCl pH 7.5, 50 mM NaCl, 1 mM DTT, 4% glycerol, room temperature, 30 min; GST-TFs on glutathione beads, 16-mer random dsDNA library, 0.1% formaldehyde crosslink after washing; high values mean tight binding
# Details in all cases: protein: recombinant; tags: N-terminal GST; dsDNA, one strand shown
# [1] = molecular target: T1, ERF (Homo sapiens, UniProt P50548 1-548)
# T1 sequence: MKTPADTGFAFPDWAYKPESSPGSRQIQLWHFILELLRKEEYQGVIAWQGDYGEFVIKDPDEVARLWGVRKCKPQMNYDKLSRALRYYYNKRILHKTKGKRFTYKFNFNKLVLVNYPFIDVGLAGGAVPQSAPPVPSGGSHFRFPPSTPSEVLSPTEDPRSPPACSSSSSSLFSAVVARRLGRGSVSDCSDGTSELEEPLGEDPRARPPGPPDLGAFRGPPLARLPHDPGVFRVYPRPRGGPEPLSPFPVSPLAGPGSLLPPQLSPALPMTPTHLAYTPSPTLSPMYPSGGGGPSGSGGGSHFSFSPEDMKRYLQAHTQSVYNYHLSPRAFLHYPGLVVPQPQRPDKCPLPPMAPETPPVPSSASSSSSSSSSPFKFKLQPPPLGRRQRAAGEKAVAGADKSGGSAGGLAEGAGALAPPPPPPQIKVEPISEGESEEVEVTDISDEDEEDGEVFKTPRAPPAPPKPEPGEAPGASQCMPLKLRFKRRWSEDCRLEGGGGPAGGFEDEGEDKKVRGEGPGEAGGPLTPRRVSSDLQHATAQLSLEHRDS
# In short: (§1)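 Binding signal is defined as a hexamer's read frequency for one factor over its frequency for the tag-only sample. To obtain reads, GST-fused human transcription factors were expressed in yeast, captured on glutathione beads, barcoded with DNA and pooled with that sample. Pools met 200 nmole of a 16-mer random double-stranded DNA library in Tris/NaCl/DTT/glycerol buffer for 30 min at room temperature before washing, 0.1% formaldehyde crosslinking, proximity ligation (BsaI/T4 ligase, 1 h, 37 °C), PCR and Illumina NextSeq500 sequencing.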
# [2] = molecular target: T2, ETV3L (Homo sapiens, UniProt Q6ZN32 1-361)
# T2 sequence: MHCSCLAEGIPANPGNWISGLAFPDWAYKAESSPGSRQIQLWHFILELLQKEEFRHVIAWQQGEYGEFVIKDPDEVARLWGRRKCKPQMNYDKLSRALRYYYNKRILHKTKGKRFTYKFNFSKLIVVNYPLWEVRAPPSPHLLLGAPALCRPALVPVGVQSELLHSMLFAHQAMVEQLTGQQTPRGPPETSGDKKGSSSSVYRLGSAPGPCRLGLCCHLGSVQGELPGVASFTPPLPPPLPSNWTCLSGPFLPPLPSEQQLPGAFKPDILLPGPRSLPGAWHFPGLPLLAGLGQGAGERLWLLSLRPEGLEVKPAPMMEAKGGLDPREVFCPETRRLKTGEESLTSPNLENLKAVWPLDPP
# In short: as §1
# [3] = molecular target: T3, ETS2 (Homo sapiens, UniProt P15036 1-469)
# T3 sequence: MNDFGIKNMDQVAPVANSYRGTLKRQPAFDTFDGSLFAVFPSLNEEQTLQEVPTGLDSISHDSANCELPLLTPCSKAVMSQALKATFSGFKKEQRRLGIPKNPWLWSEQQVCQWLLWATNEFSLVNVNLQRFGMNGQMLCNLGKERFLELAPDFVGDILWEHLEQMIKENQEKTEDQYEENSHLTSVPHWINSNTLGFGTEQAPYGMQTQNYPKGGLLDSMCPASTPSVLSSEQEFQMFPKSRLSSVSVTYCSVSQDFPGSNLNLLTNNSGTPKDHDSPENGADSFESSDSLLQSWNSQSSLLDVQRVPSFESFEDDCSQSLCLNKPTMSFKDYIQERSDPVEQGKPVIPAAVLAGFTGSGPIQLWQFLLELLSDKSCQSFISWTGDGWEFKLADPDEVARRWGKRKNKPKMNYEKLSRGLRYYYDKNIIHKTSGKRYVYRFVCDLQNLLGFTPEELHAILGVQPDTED
# In short: as §1
# [4] = molecular target: T4, SPDEF (Homo sapiens, UniProt O95238 1-335)
# T4 sequence: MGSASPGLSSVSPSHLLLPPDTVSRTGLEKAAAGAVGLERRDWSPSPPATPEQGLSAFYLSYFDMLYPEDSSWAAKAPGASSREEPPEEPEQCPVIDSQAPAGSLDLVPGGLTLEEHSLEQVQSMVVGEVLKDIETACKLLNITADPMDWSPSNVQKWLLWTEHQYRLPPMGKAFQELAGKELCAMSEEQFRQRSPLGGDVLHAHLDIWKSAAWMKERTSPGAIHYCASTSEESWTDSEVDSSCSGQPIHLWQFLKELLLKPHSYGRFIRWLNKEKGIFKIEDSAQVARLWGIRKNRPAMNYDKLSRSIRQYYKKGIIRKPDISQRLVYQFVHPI
# In short: as §1
# [5] = molecular target: T5, ETV7 (Homo sapiens, UniProt Q9Y603 1-341)
# T5 sequence: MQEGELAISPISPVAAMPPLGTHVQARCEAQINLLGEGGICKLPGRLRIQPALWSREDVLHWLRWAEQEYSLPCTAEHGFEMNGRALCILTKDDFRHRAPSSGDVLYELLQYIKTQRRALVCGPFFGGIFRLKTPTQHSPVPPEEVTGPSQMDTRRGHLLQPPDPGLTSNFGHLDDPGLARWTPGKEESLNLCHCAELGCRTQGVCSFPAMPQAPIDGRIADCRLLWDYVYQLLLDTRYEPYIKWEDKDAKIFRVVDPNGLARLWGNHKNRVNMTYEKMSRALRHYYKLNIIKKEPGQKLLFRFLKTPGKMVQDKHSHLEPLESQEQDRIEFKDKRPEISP
# In short: as §1
# [6] = molecular target: T6, ELF5 (Homo sapiens, UniProt Q9UKW6-2 1-255)
# T6 sequence: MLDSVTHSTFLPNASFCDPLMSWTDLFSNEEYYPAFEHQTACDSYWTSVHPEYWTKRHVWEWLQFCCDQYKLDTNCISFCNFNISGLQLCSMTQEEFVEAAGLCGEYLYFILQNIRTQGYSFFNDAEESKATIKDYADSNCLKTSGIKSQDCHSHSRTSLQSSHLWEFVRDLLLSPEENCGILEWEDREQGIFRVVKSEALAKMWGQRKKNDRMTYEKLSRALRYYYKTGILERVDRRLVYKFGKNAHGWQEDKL
# In short: as §1
# [7] = molecular target: T7, ETV3 (Homo sapiens, UniProt P41162-2 1-143)
# T7 sequence: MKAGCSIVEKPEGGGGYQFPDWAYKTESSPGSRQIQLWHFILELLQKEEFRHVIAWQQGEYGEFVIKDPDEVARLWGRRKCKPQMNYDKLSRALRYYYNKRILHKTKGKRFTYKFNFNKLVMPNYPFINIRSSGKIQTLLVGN
# In short: as §1
# [8] = molecular target: ETV6 (Homo sapiens, UniProt P41212 1-452)
# ETV6, sequence (P41212 whole entry): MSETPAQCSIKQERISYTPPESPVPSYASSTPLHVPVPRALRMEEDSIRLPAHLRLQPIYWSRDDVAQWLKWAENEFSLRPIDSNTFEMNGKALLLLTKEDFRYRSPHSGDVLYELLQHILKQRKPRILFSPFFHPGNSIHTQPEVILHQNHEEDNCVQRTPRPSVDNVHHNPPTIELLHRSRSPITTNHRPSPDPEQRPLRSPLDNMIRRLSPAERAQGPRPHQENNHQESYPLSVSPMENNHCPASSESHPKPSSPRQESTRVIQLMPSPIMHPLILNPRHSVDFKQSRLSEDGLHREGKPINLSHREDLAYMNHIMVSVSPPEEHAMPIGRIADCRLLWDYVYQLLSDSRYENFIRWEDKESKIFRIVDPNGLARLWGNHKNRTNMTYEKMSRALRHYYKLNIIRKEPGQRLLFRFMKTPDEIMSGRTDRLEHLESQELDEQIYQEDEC
# In short: as §1
Sequence,binding signal [1],binding signal [2],binding signal [3],binding signal [4],binding signal [5],binding signal [6],binding signal [7],binding signal [8]
GATTTT,"1.16 fold enrichment (6-mer frequency, TF over GST control)","1.24 fold enrichment (6-mer frequency, TF over GST control)","1.17 fold enrichment (6-mer frequency, TF over GST control)","1.14 fold enrichment (6-mer frequency, TF over GST control)","1.13 fold enrichment (6-mer frequency, TF over GST control)","1.13 fold enrichment (6-mer frequency, TF over GST control)","1.08 fold enrichment (6-mer frequency, TF over GST control)","1.11 fold enrichment (6-mer frequency, TF over GST control)"
CCGACC,"1.59 fold enrichment (6-mer frequency, TF over GST control)","1.67 fold enrichment (6-mer frequency, TF over GST control)","1.49 fold enrichment (6-mer frequency, TF over GST control)","1.54 fold enrichment (6-mer frequency, TF over GST control)","1.55 fold enrichment (6-mer frequency, TF over GST control)","1.48 fold enrichment (6-mer frequency, TF over GST control)","1.46 fold enrichment (6-mer frequency, TF over GST control)","1.67 fold enrichment (6-mer frequency, TF over GST control)"
TGCTTC,"1.81 fold enrichment (6-mer frequency, TF over GST control)","2.16 fold enrichment (6-mer frequency, TF over GST control)","2.06 fold enrichment (6-mer frequency, TF over GST control)","2.39 fold enrichment (6-mer frequency, TF over GST control)","2.13 fold enrichment (6-mer frequency, TF over GST control)","2.66 fold enrichment (6-mer frequency, TF over GST control)","2.21 fold enrichment (6-mer frequency, TF over GST control)","2.45 fold enrichment (6-mer frequency, TF over GST control)"
CTAATT,"1.27 fold enrichment (6-mer frequency, TF over GST control)","1.23 fold enrichment (6-mer frequency, TF over GST control)","1.37 fold enrichment (6-mer frequency, TF over GST control)","1.17 fold enrichment (6-mer frequency, TF over GST control)","1.23 fold enrichment (6-mer frequency, TF over GST control)","1.22 fold enrichment (6-mer frequency, TF over GST control)","1.19 fold enrichment (6-mer frequency, TF over GST control)","1.33 fold enrichment (6-mer frequency, TF over GST control)"
TGGCCT,"1.38 fold enrichment (6-mer frequency, TF over GST control)","1.37 fold enrichment (6-mer frequency, TF over GST control)","1.32 fold enrichment (6-mer frequency, TF over GST control)","1.42 fold enrichment (6-mer frequency, TF over GST control)","1.42 fold enrichment (6-mer frequency, TF over GST control)","1.33 fold enrichment (6-mer frequency, TF over GST control)","1.35 fold enrichment (6-mer frequency, TF over GST control)","1.5 fold enrichment (6-mer frequency, TF over GST control)"
TATGAA,"1.21 fold enrichment (6-mer frequency, TF over GST control)","1.21 fold enrichment (6-mer frequency, TF over GST control)","1.27 fold enrichment (6-mer frequency, TF over GST control)","1.16 fold enrichment (6-mer frequency, TF over GST control)","1.2 fold enrichment (6-mer frequency, TF over GST control)","1.07 fold enrichment (6-mer frequency, TF over GST control)","1.17 fold enrichment (6-mer frequency, TF over GST control)","1.13 fold enrichment (6-mer frequency, TF over GST control)"
ACTTGC,"1.3 fold enrichment (6-mer frequency, TF over GST control)","1.48 fold enrichment (6-mer frequency, TF over GST control)","1.32 fold enrichment (6-mer frequency, TF over GST control)","1.44 fold enrichment (6-mer frequency, TF over GST control)","1.37 fold enrichment (6-mer frequency, TF over GST control)","1.47 fold enrichment (6-mer frequency, TF over GST control)","1.49 fold enrichment (6-mer frequency, TF over GST control)","1.52 fold enrichment (6-mer frequency, TF over GST control)"
ATGACA,"1.31 fold enrichment (6-mer frequency, TF over GST control)","1.28 fold enrichment (6-mer frequency, TF over GST control)","1.33 fold enrichment (6-mer frequency, TF over GST control)","1.31 fold enrichment (6-mer frequency, TF over GST control)","1.44 fold enrichment (6-mer frequency, TF over GST control)","1.24 fold enrichment (6-mer frequency, TF over GST control)","1.39 fold enrichment (6-mer frequency, TF over GST control)","1.34 fold enrichment (6-mer frequency, TF over GST control)"
GTCTCA,"1.37 fold enrichment (6-mer frequency, TF over GST control)","1.3 fold enrichment (6-mer frequency, TF over GST control)","1.34 fold enrichment (6-mer frequency, TF over GST control)","1.29 fold enrichment (6-mer frequency, TF over GST control)","1.13 fold enrichment (6-mer frequency, TF over GST control)","1.3 fold enrichment (6-mer frequency, TF over GST control)","1.32 fold enrichment (6-mer frequency, TF over GST control)","1.16 fold enrichment (6-mer frequency, TF over GST control)"
CCTTAC,"1.32 fold enrichment (6-mer frequency, TF over GST control)","1.26 fold enrichment (6-mer frequency, TF over GST control)","1.3 fold enrichment (6-mer frequency, TF over GST control)","1.33 fold enrichment (6-mer frequency, TF over GST control)","1.36 fold enrichment (6-mer frequency, TF over GST control)","1.69 fold enrichment (6-mer frequency, TF over GST control)","1.31 fold enrichment (6-mer frequency, TF over GST control)","1.28 fold enrichment (6-mer frequency, TF over GST control)"
TCTTGA,"1.49 fold enrichment (6-mer frequency, TF over GST control)","1.32 fold enrichment (6-mer frequency, TF over GST control)","1.28 fold enrichment (6-mer frequency, TF over GST control)","1.25 fold enrichment (6-mer frequency, TF over GST control)","1.22 fold enrichment (6-mer frequency, TF over GST control)","1.3 fold enrichment (6-mer frequency, TF over GST control)","1.18 fold enrichment (6-mer frequency, TF over GST control)","1.24 fold enrichment (6-mer frequency, TF over GST control)"
CAATTT,"1.36 fold enrichment (6-mer frequency, TF over GST control)","1.33 fold enrichment (6-mer frequency, TF over GST control)","1.28 fold enrichment (6-mer frequency, TF over GST control)","1.21 fold enrichment (6-mer frequency, TF over GST control)","1.31 fold enrichment (6-mer frequency, TF over GST control)","1.29 fold enrichment (6-mer frequency, TF over GST control)","1.43 fold enrichment (6-mer frequency, TF over GST control)","1.32 fold enrichment (6-mer frequency, TF over GST control)"
TAACTA,"1.38 fold enrichment (6-mer frequency, TF over GST control)","1.21 fold enrichment (6-mer frequency, TF over GST control)","1.4 fold enrichment (6-mer frequency, TF over GST control)","1.26 fold enrichment (6-mer frequency, TF over GST control)","1.29 fold enrichment (6-mer frequency, TF over GST control)","1.3 fold enrichment (6-mer frequency, TF over GST control)","1.29 fold enrichment (6-mer frequency, TF over GST control)","1.36 fold enrichment (6-mer frequency, TF over GST control)"
CGTAAT,"1.24 fold enrichment (6-mer frequency, TF over GST control)","1.25 fold enrichment (6-mer frequency, TF over GST control)","1.14 fold enrichment (6-mer frequency, TF over GST control)","1.19 fold enrichment (6-mer frequency, TF over GST control)","1.19 fold enrichment (6-mer frequency, TF over GST control)","1.2 fold enrichment (6-mer frequency, TF over GST control)","1.19 fold enrichment (6-mer frequency, TF over GST control)","1.2 fold enrichment (6-mer frequency, TF over GST control)"
AATACG,"1.23 fold enrichment (6-mer frequency, TF over GST control)","1.23 fold enrichment (6-mer frequency, TF over GST control)","1.28 fold enrichment (6-mer frequency, TF over GST control)","1.24 fold enrichment (6-mer frequency, TF over GST control)","1.12 fold enrichment (6-mer frequency, TF over GST control)","1.27 fold enrichment (6-mer frequency, TF over GST control)","1.19 fold enrichment (6-mer frequency, TF over GST control)","1.26 fold enrichment (6-mer frequency, TF over GST control)"
